Experimental data reported in the supplement of paper PMC6555819.

Tests used:
Test in all cases: PBM binding z-score (relative to random genomic background probes); higher = stronger binding; sequences stand for … in GC…GCGATTGACAGCGTAGAATGAAGG
[1] = test system: FXR:RXRa (NR concentration 270 nM, RXRa partner concentration 90 nM)
Method in brief: (§1)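 Custom Agilent 4×180K protein-binding microarrays carried double-stranded probes. Their 34-nt variable regions held direct-repeat seeds, single-nucleotide variants, half-site ablations and random human genomic background sequences. Arrays were incubated 1 h with ligand-free nuclear receptor dimers in PBS pH 7.4, 2% milk, 0.02% Triton X-100, 1 mM DTT, 0.2 mg/mL BSA and 0.4 mg/ml salmon testes DNA. Antibodies against each partner (one per run) detected binding, and scanned fluorescence was regression-normalized. Binding z-scores use random background probes as reference.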

[2] = test system: LXRa:RXRa (NR concentration 270 nM, RXRa partner concentration 90 nM)
Method in brief: as §1

[3] = test system: LXRa homodimer (NR concentration 270 nM)
Method in brief: as §1

[4] = test system: LXRb:RXRa (NR concentration 270 nM, RXRa partner concentration 90 nM)
Method in brief: as §1

[5] = test system: LXRb homodimer (NR concentration 270 nM)
Method in brief: as §1

[6] = test system: PPARa:RXRa (NR concentration 270 nM, RXRa partner concentration 90 nM)
Method in brief: as §1

[7] = test system: PPARg:RXRa (NR concentration 180 nM, RXRa partner concentration 90 nM)
Method in brief: as §1

[8] = test system: PPARg:RXRa 270nM:90nM, anti-RXR (NR concentration 270 nM, RXRa partner concentration 90 nM)
Method in brief: as §1

[9] = test system: PPARg:RXRa 30nM:10nM, anti-RXR (NR concentration 30 nM, RXRa partner concentration 10 nM)
Method in brief: as §1

[10] = test system: PPARg:RXRa 90nM:30nM, anti-RXR (NR concentration 90 nM, RXRa partner concentration 30 nM)
Method in brief: as §1

Sequence	PBM binding z-score [1]	PBM binding z-score [2]	PBM binding z-score [3]	PBM binding z-score [4]	PBM binding z-score [5]	PBM binding z-score [6]	PBM binding z-score [7]	PBM binding z-score [8]	PBM binding z-score [9]	PBM binding z-score [10]
TAGCCTAGGTCATTCAGGGGCCTGTATAGAAAGC	4.5	3.47	0.422	2.66	0.91	3.5	2.01	2.08	0.363	1.19
GATAGCAGGCCATTTGGGTCACTCAATGACGGGC	0.302	-0.115	-0.247	0.0936	-0.607	1.73	1.4	1.12	-0.311	0.763
TCAGACAGGTGGAGGTAACTCAGGTACGCAGTCG	0.494	1.77	-0.167	0.998	0.354	0.55	0.357	1.4	3.1	2.3
GGAACGAGGACAAGTTGATAGCAGAGTTTGATGG	0.526	-0.33	-0.0892	-0.534	-0.685	0.0298	0.641	-0.0478	-0.0459	-0.0367
CCTCGAAGGACAACAGGAGGTCAGAGCTGCCAGA	0.962	1.97	1.73	1.5	-0.405	2.05	0.581	0.229	-0.343	-0.119
TCATATAGGTAAATGCTAGGTGAAAGTGCGATCT	1.14	1.17	0.315	0.829	0.24	1.87	1.89	3.48	3.99	3.81
GCTGCTAGGTCAACTGATGGTCAGCAAAAGCTCG	4.32	3.25	0.157	2.12	0.113	3.81	2.95	3.41	0.384	2.37
AGAATGAGGTTACAAAAGATCAGGGAAACGCTTG	1.59	6.22	-0.11	3.07	0.0675	3.05	2.31	2.26	0.772	1.54
TCCGACAGGTGAAGGTAACTCAGGTACGCAGTCG	0.658	1.48	-0.467	0.558	-0.785	0.847	0.493	1.09	2.1	1.34
ATATGTAGGTTACATCCGGGTCATTCAGGCTATG	2.66	4.27	1.82	3.02	0.76	4.32	5.92	5.17	2.54	4.54
GCAGACAGGTGAAACGCAGGCAACTCAGGGTGGC	-0.553	-0.232	-0.806	-0.499	-1.09	0.513	0.448	-0.314	-0.566	-0.565
ATCGAAAGGTCGAGGTGAGTTTAGAGAAAGGGAA	4.34	3.68	-0.00415	2.76	0.473	4.5	3.03	3.81	1.16	2.57
TCGACTAGGTTACCAATGGGGCATTCAGCTTTCT	0.55	1.5	-0.443	1.49	-0.537	1.37	0.614	1.78	2.68	2.06
CTACCAAGGTGAACAAGGTCTTTGATTACTATTC	0.811	0.534	-0.122	1.18	-0.113	1.71	0.626	0.721	0.0464	0.438
TTACCAAGGTGAGCTGAGCTCGTTGATCCAACTC	-0.195	-0.544	-0.993	-0.67	-1.3	0.11	-0.393	-0.0625	-0.293	-0.268
AGTCAAAGTTCATGACGAGGTAACGTAAAGCACG	6.67	6.13	2.96	3.45	0.691	5.01	6.45	6.59	3.58	5.63
ATCGAAAGTTCGTGAGGTGAGTATACAGAAAGGC	1.21	1.26	0.0798	0.398	-0.197	1.88	0.759	0.561	0.146	0.655
CTAGAAAGGTCGTGCTCAGGTGAGTATACCAAAC	4.5	3.64	0.405	3.02	0.336	4.78	2.51	3.48	0.919	2.34
TCTTGTAGATCAAGCAGGTTAATAAAGCCTGAGT	0.189	0.118	-0.263	0.262	-0.449	0.639	-0.267	0.922	2.43	1.6
TCTTGTGGATCAGCAGGTTAAGAAAGCTGGCCAA	0.261	0.254	-0.184	0.0295	-0.411	0.761	-0.589	1.27	2.47	1.83
TCTTGTAGATCAAGCAGGCTAAGAAAGCCTGAGT	-0.142	-0.307	-0.525	-0.376	-0.474	0.113	-0.409	0.913	2.4	1.59
CCTACTGGGCCATCAGATCATTGATATCAACGTT	-0.345	-0.391	-0.0851	-0.263	-0.349	0.662	1.01	1.49	0.163	1.28
AGTATGAGGTTACCAAAGATCAGGGAAACGCTTG	1.85	5.92	0.237	3.08	0.134	2.76	1.79	1.65	0.652	1.11
ACTATTAGTCGACTTAGGGCAACCGATACGACGC	-0.365	-0.211	-0.355	-0.374	0.47	-0.446	0.825	0.138	0.0617	0.0451
ACTAGCAGGCCAAGTTTGGGTCACTCACACAAAG	0.272	0.288	-0.0849	0.693	-0.282	1.41	0.507	0.233	-0.397	-0.0603

Sequence	PBM binding z-score [1]	PBM binding z-score [2]	PBM binding z-score [3]	PBM binding z-score [4]	PBM binding z-score [5]	PBM binding z-score [6]	PBM binding z-score [7]	PBM binding z-score [8]	PBM binding z-score [9]	PBM binding z-score [10]
GCGACTGGGGCATCAGCAAGTTACCATAACTTAA	-0.358	-0.587	-0.708	0.105	-0.805	0.514	0.866	1.08	-0.463	0.387
GATACAGGGTCAAGGCCAGCGTACGCGTATTGAT	6.93	4.12	0.203	3.86	-0.187	5.63	5.9	5.32	2.19	4.12
GTACCATGGTGAATAGGTCGTTGATGAGTAGGCG	-0.238	0.114	-0.331	-0.0798	-0.524	0.641	0.623	0.293	-0.175	0.119
ATCTCTAGGTCAAGATAGTTCAGTGAATGCAAAT	3.96	6.31	4.48	3.62	1.93	4.23	4.92	4.63	2.03	3.66
CGCGAAAGGTCGTGCTCAGGTGAGTATACCAAAC	5.65	3.9	0.199	3.55	-0.0921	4.89	3.65	4.46	0.769	2.86
TCGAGTAGCTTACCAATGGGGCATTCAGCTTTCT	-0.38	-0.514	-0.884	0.00146	-1.08	-0.152	-0.423	-0.0428	0.616	0.411
AAATGTAGGTTAGCTGGGGTCATTCAGACTAGGC	4.53	5.93	3.17	4.82	0.888	5.67	6.42	5.77	3.31	5.16
TCTTGAAGATCAATAGAGGTTAAGAAAGTGCGCT	1.21	3.88	0.18	1.99	-0.548	1.79	-0.0471	1.56	2.76	2.46
CCTACTAGGCCATTCAGAGGTCATTGATCATATG	3.52	4.52	7.03	4.15	1.58	4.04	3.11	3.87	1.41	3.08
TCATATAGGTAAACAGGTTAAAGTCCGTAAGTTA	0.775	1.24	0.749	1.34	0.393	2.69	2.85	3.9	4.25	3.91
TAGCCTAGGTCATGCGGGGCAGTATAGTGTCGGC	3.99	3.24	0.431	2.23	0.295	3.56	2.18	2.41	0.0404	1.28
TCTTATAGATCAAAGGTTAAGAAAGCCGAAGCCT	2.06	2.39	0.368	2.31	-0.12	4.55	7.79	7.92	7.61	9.15
CCTCGGAGGACAGTAGGTCAGAGCTGTCCGCTTT	0.394	0.75	-0.0267	-0.0579	-0.769	1.64	0.253	1.47	-0.726	0.521
ACTAGTTGGTCAGCTGAGGTCAAACACAATTCGG	3.81	4.24	4.08	4.26	1	4.22	1.65	2.34	0.396	1.55
ACTCGGAGGACAAAGGTCAAAGCTACGCCAGTGA	6.13	5.86	4.17	5.35	1.64	6.23	8.63	7.42	6.79	8.13
CTACCAAGGTGAACAAGGTCGTCGATTACTATTC	1.41	1.49	0.0578	1.95	-0.568	2.77	1.41	1.59	0.0715	0.943
CCTTACGGGTCAAGGTCATAGCACGGGTGGTACG	6.75	5.29	1.9	4.12	0.624	5.78	6.03	5.86	2.53	4.68
CCTACTGGGCCACGACAGGTCATTGATTCAGTGA	0.777	2.99	1.75	1.48	-0.349	2.68	2.81	2.84	0.448	1.68
CCTACTGGGCCATTCAGAGGTCATTGACCATATG	3.07	4.59	6.66	3.95	0.537	3.86	2.55	3.37	1.07	2.25
TCATATAGGCAAACAGGTGAAAGTCCGTAAGTTA	0.489	0.602	-0.0652	0.614	-0.318	1.33	0.726	2.34	3.4	2.91
ATCTCTAGGTAAAGTTCAGAGAAAGATCGATAGA	1.31	1.89	1.72	1.3	0.639	2.4	3.54	4.66	2.76	4.68
CCTGACAGGTGAAAGGTAACTCAGTCTGGTACGC	0.803	0.991	-0.258	0.923	-0.669	3.38	5.7	6.09	4	5.75
TCTAGCAGGCCAGAGGGTCATTCAAGAGGTACGG	1.45	1.27	-0.353	1.51	-1.01	2.71	1.54	3.08	2.26	2.98
TAGCCTAGGTCATGCAGGCCAGTATAGTGTCGGC	3.92	2.91	0.151	1.7	-0.186	3.38	2.19	2.37	0.209	1.34
